Source: PubChem
The full list was thinned out, with hits kept by preference.
Dicer inh – human Dicer pre-microRNA cleavage inhibition; Q9UPY3; cat-ELCCA pre-miR-21 Dicer processing, chemiluminescence; stronger effect = higher value; z-score at 25 µM; hit rate 6% among 47,000; AID 1347074; in the data active means z-score above about 3, passing the limit was not always enough;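 further: plate controls were vehicle for no effect and no enzyme for full effect; higher signal means more uncleaved substrate so more Dicer inhibition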
Numbers without * were called inactive.

SMILES	Dicer inh
CCSCc1cc(OC(=O)N(C)C)nc(-c2ccc(C(F)(F)F)cc2)n1	0.8
Cc1ccc(C(=O)C(C)c2c(O)c3ccccc3oc2=O)c(Cl)c1 (centres undefined)	2.3
O=c1c2ccccc2nc(/C=C/c2ccco2)n1-c1cccc(O)c1	2.2
Fc1cccc(Cl)c1CN1CCN(Cc2c(F)cccc2Cl)CC1	-3.9
O=c1c2ccccc2nc(C(F)(F)F)n1-c1ccccc1	2.8
COc1ccc2c(CCN)c[nH]c2c1	-0.58
O=C1C(c2ccccc2)C(=O)N(c2ccccc2)C(=O)N1c1ccccc1	-0.69
O=c1cccc2n1CC1CC2CN(c2nc(Cl)nc(NCCN3CCOCC3)n2)C1 (centres undefined)	0.1
CC(=O)N1N=C2C3CCN(CC3)C2C1c1cccc(F)c1 (centres undefined)	-0.66
Cc1cccc(CNCCc2c[nH]c3ccccc23)c1	0.46
O=c1c2ccccc2nc(/C=C/c2ccc([N+](=O)[O-])o2)n1-c1ccc(O)cc1	0.79
CN(C)c1ccc(/C=C/c2nc3ccccc3c(=O)n2-c2ccccc2)cc1	1.8
CCCN1CCc2cc(O)cc3c2[C@H]1Cc1ccc(O)c(O)c1-3	4.5*
N#CC1=C(N)Oc2c(c(=O)oc3ccccc23)C1c1cccnc1 (centres undefined)	-1.2
CNC(=S)NNC(=O)C1(O)CN2CCC1CC2 (centres undefined)	0.46
CSc1ccc(CN2CCN(Cc3ccccc3Cl)CC2)cc1	0.04
CC1(C)CN=C(Nc2cccc(C(F)(F)F)c2)S1	-1.1
CNc1ccc(Br)cc1C(=O)c1ccccc1Cl	-1.3
Fc1ccccc1CCNCc1ccco1	3
O=C1CC(c2cccnc2)Nc2ccc3ccccc3c21 (centres undefined)	3.5*
O=c1c2cc(Br)cc(Br)c2[nH]c(=S)n1-c1ccc2c(c1)OCCO2	2.3
CNC(=O)O/N=C/C(=O)c1ccc(Cl)cc1	-0.86
Cc1cc(C)c(NC2=NCCS2)c(C)c1	-0.62
CSC(=NCc1ccccc1Cl)N/C(N)=N\[N+](=O)[O-]	0.91
COc1cc2c(=O)n(-c3ccccc3)c(=S)[nH]c2c(OC)c1OC	-0.35
SMILES	Dicer inh
COc1ccccc1OCCCn1cc(C(=O)c2cccs2)c2ccccc21	2.2
Cc1ccccc1-n1c(/C=C/c2ccc([N+](=O)[O-])o2)nc2ccccc2c1=O	5.5*
O=C(COc1ccc(Cl)cc1)OCc1csc2c1C1CCN2CC1	1.2
COc1ccc(CN2CCN(Cc3ccc(Br)cc3)CC2)cc1	-0.08
CCOc1ccccc1Oc1coc2cc(OC(=O)N(C)C)ccc2c1=O	3.4*
CSc1ccc(CN2CCN(Cc3cccc(Cl)c3)CC2)cc1	1.1
O=S(=O)(c1ccc(Cl)cc1Cl)N1CCCC1c1cccnc1 (centres undefined)	-0.7
COc1cccc(-n2c(/C=C/c3ccc([N+](=O)[O-])o3)nc3ccccc3c2=O)c1	1.7
CN1CCc2cc(O)cc3c2[C@H]1Cc1ccc(O)c(O)c1-3	-0.43
CCOc1ccc(/C=C(\C)[N+](=O)[O-])cc1OC	-0.39
CCOc1ccccc1NC1=NCCS1	1
Cc1nc(Cc2c(Cl)cccc2Cl)nc(OC(=O)N(C)C)c1Cl	-0.81
CC[C@H](C)[C@H]1O[C@]2(C=C[C@@H]1C)C[C@@H]1C[C@@H](C/C=C(\C)C(O[C@H]3C[C@H](OC)C(O[C@H]4C[C@H](OC)[C@@H](O)[C@H](C)O4)[C@H](C)O3)[C@@H](C)/C=C/C=C3\CO[C@@H]4[C@H](O)C(C)=C[C@@H](C(=O)O1)[C@]34O)O2 (some centres undefined)	1.1
CN1C(=O)Oc2ccc(Cl)cc2C1O (centres undefined)	0.66
CCOC(=O)c1c(C)n(C2CC2)c2ccc(O)cc12	3.3*
COc1cc(N=C(N)N[N+](=O)[O-])cc(OC)c1OC	-0.4
Clc1ccc(CN2CCN(Cc3ccc4c(c3)OCO4)CC2)cc1	-1.7
Cc1ccc(-n2c(C)nc3cc(Cl)ccc3c2=O)cc1Cl	-1
CCCn1c(C)c(C(=O)OCC)c2cc(O)ccc21	6.8*
C=C1CC2(C)C(=CC1=O)CCC1C2CCC2(C)C1CC[C@]2(C)OC(C)=O (some centres undefined)	-1.4
O=c1c2ccccc2nc(/C=C/c2ccc([N+](=O)[O-])o2)n1-c1ccc(Br)cc1	2.3
Fc1cccc(CN2CCN(Cc3ccccc3Cl)CC2)c1	6.4*
CC1(C)CN=C(Nc2ccccc2)S1	3*
Cc1nc2ccccc2c(=O)n1-c1ccccc1	-1.2
CCCC(C)C1(CC)C(=O)NC(=O)NC1=O (centres undefined)	3.7*
SMILES	Dicer inh
CN1C(=O)CN=C(c2ccccc2)c2ccccc21	1.2
Cc1cccc(NC(c2ccc(N(C)C)cc2)c2ccc3ccc(C)nc3c2O)n1 (centres undefined)	2
Cc1c(CCN)c2cccc3c2n1CCC3	3.5*
O=[P@]1(N(CCCl)CCCl)NCCCO1	-0.61
O=c1[nH]c(O)c(/C=C2\C=CC=N2)c(=O)[nH]1	0.24
COc1cccc(Oc2c(C)oc3cc(OC(=O)N(C)C)ccc3c2=O)c1	-0.47
CCc1ccc(CNCCc2c[nH]c3ccccc23)cc1	-0.52
O=C(NC1CCCCC1)Oc1cc2oc(=O)sc2cc1Cl	4.1*
O=C(N1CCSCC1)C(Cl)(Cl)Cl	-1.3
